The whole screen tested about 260,000 compounds, of which about 1,500 (0.58%) were called active. About 5% were inconclusive and are not listed.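 How the source made its calls: active means inhibition above a set limit at one or more doses, reproduced on every date tested; inconclusive means results disagree between test dates, or hit never tested in dose response; inactive means the rest.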 These entries were drawn from the full list. Entries with a potency or affinity are not part of this list.
Biological target: Virion infectivity factor (Human immunodeficiency virus type 1 group M subtype B (isolate BH10)) + Virion infectivity factor (Human immunodeficiency virus type 1 group M subtype B (isolate BRU/LAI)) + Virion infectivity factor (Human immunodeficiency virus type 1 group M subtype B (isolate PCV12)) + Virion infectivity factor (Human immunodeficiency virus type 1 group M subtype B (isolate HXB2)) + DNA dC->dU-editing enzyme APOBEC-3G (Homo sapiens) (UniProt P69720+P69721+P69722+P69723+Q9HC16)
Assay: HIV-1 Vif–A3G interaction blockers – biochemical, TR-FRET, GST-Vif 1-94, biotin-A3G peptide, dose response retest, primary screen (AID 1117319);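 further: Vif residues 1-94 fused to GST binding biotinylated APOBEC3G peptide 110-148; 0% = full assay without inhibitor and 100% = GST in place of GST-Vif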
Details: TR-FRET GST-Vif / biotin-A3G peptide binding; active compounds read high

inhibition, inactive:
CC1(C)CC(=O)C(C=NCCCN2CCOCC2)=C(O)C1 -5.25%
CCc1cc2ccc(OC)cc2nc1SCC(=O)NNC(=O)c1ccco1 -10%
Cc1ccc(NC(=S)N(CCCN2CCOCC2)Cc2ccco2)cc1C -0.03%
COc1ccc(/C=C2/C(=N)N3C(=NC2=O)Sc2cc(S(C)(=O)=O)ccc23)cc1OC -1.27%
CN(C)c1ccc(/C=C2\C(=N)N3C(=NC2=O)Sc2cc(S(C)(=O)=O)ccc23)cc1 -44.5%
O=C(NCc1nnc(SCC(=O)N2CCc3ccccc32)o1)c1ccco1 1.79%
Cc1cccc(NCC(=O)N/N=C\c2c[nH]c3ccccc23)c1 21.4%
Cc1nc(N)sc1C(=O)N/N=C/c1cccnc1 3.64%
Cc1ccc(Nc2ncc3c(n2)CC(c2ccco2)CC3=O)c(C)c1 (stereo not drawn) 18.1%
O=C(CSc1nnnn1-c1ccccc1)Nc1ncc2c(n1)CC(c1ccccc1)CC2=O (stereo not drawn) 2.52%
CCC(=O)Nc1ncc2c(n1)CC(c1ccco1)CC2=O (stereo not drawn) 31.8%
Cc1cccc(Nc2ncc3c(n2)CC(c2ccco2)CC3=O)c1 (stereo not drawn) 3.03%
CC(C(=O)NC1=NCCS1)(C(F)(F)F)C(F)(F)F -4.2%
COc1ccc(CCNC(=O)CCCc2ccccc2)cc1OC 1%
Cc1ccc(C)c(OCC(=O)Nn2c(C)nc3ccccc3c2=O)c1 -5.76%
C=CCn1c(C)c(C(C)=O)c(N2CCCC2)nc1=S 1.72%
C=CCn1c(C)c(C(C)=O)c(N2CCOCC2)nc1=S 5.16%
O=C(NCC1CCCO1)c1ccc2nc(N3CCCCC3)sc2c1 (stereo not drawn) 1.36%
CC(Oc1ccc(Br)cc1)C(=O)Nc1ccncc1 (stereo not drawn) -0.96%
O=C(NNc1nc2c(F)cccc2s1)c1cc(=O)c2ccccc2o1 21.6%
COc1ccc(CNC(=O)c2cc(=O)c3ccccc3o2)cc1 4.03%
O=S(=O)(c1cccc(F)c1)N1CCN(C(=S)NCc2ccccc2)CC1 -4.04%
O=C(OCc1csc(-c2ccccc2)n1)c1ccc(O)cc1 -8.63%
O=C1c2ccccc2C(=O)N1CCCON1C(=O)c2ccccc2C1=O -6.06%
O=C1c2ccccc2C(=O)N1CCCCON1C(=O)c2ccccc2C1=O -9.96%
CCC(C)NC(=O)C(Cc1ccccc1)NS(=O)(=O)c1ccc2c(c1)CCC(=O)N2 (stereo not drawn) -0.93%
CC(C)=CC(=O)NCc1c(Cl)cccc1-n1cccc1 -7.14%
CCC(=O)NCc1c(Cl)cccc1-n1cccc1 -0.31%
CC(C)(C)c1cc(CCC(=O)N2CCNCC2)c(C(C)(C)C)cc1O -5.87%
Cc1ccc(S(=O)(=O)N2CCN(C(=O)c3cccc(-n4cccc4)c3)CC2)cc1 13.6%
O=C(c1cccc(-n2cccc2)c1)N1CCN(S(=O)(=O)c2ccccc2Br)CC1 -0.78%
CCc1cccc2c(SCC(=O)NCC3CCCO3)nc(-c3ccc(F)cc3)nc12 (stereo not drawn) -2.63%
O=C(NCCn1cc(SCc2ccccc2F)c2ccccc21)c1c(F)cccc1F 23.7%
CCN(CC)c1ccc(/C=N/N2C(=O)c3ccccc3C2=O)cc1 0.19%
CSc1ccc(/C=N/n2c(C)cc(C)cc2=O)cc1 -2.42%
CC(C(=O)OCC(=O)N(C)C1(C#N)CCCCC1)N1C(=O)c2ccccc2C1=O (stereo not drawn) -0.19%
Fc1ccc(CSc2nnc(-c3ccccn3)o2)cc1 -5.79%
O=C1c2ccccc2CC1Sc1nnc(-c2ccncc2)o1 (stereo not drawn) 8.68%
COc1ccc(N=C2SC(C(=O)Nc3ccc(C(=O)O)cc3)CC(=O)N2Cc2cccs2)cc1 (stereo not drawn) -11.4%
Cc1ccc(C)c(NC(=O)C2CCN(S(=O)(=O)c3ccc4c(c3)NC(=O)CO4)CC2)c1 -1.93%
COc1ccc(C(=O)CSc2nnc(-c3ccco3)n2C)cc1 7.51%
Cc1ccc(C(=O)CSc2nnc(-c3ccco3)n2C)cc1 11.4%
O=C(OC(C(=O)NCc1ccco1)c1ccc(Cl)cc1)c1cccs1 (stereo not drawn) 4.09%
CC(C)(C)NC(=O)C(c1ccc(O)cc1)N(C(=O)CCC(=O)Nc1ccccn1)c1ccc(F)cc1 (stereo not drawn) 16.4%
CCOC(=O)C1CCN(C(=O)Nc2ccc3nc(C)c(C)nc3c2)CC1 8.59%
Cc1nc2ccc(NC(=O)N3CCCCC3)cc2nc1C 1.22%
CCOC(=O)C1CCN(C(=O)Nc2ccc3nccnc3c2)CC1 -4.96%
O=C(Nc1ccc2nsnc2c1)N1CCCCCC1 21.1%
CCn1nnnc1NC(=O)c1cc(Cl)c(OC)c(Cl)c1 0.23%
Cc1noc(C(=O)NCC2CCCO2)c1Cl (stereo not drawn) 2.96%
COc1ccc(-n2nnc3c(SCC(=O)OCc4ccccc4)ncnc32)cc1 0.84%
C=CCNC(=O)O/N=C/c1csc([N+](=O)[O-])c1 -6.03%
CC(C)(C)c1ccc(C(=O)N/N=C/c2ccc(OCCCF)cc2)cc1 -1.58%
CCOc1ccc(NC2=CC(=O)C(=O)c3ccccc32)cc1 3.36%
CCOc1ccccc1NCN1C(=O)c2ccccc2C1=O -5.06%
O=C(NC(=S)Nc1ccccc1O)c1cccnc1 -2.04%
COc1ccc(NC(=O)c2oc3ccccc3c2C)c(OC)c1 3.61%
COc1ccccc1NC(=O)c1oc2ccccc2c1C -8.43%
Cc1nn(-c2cccc(Cl)c2)nc1C(=O)Nc1cccc(C(=O)NC2CC2)c1 -8.35%
O=[N+]([O-])c1cccc(N=Nc2ccc(O)cc2O)c1 5.74%
Oc1ccc(N=Nc2ccc3c(c2)OCCO3)c(O)c1 6.46%
Oc1ccc(N=Nc2ccc(Br)cc2)c(O)c1 -5.68%
O=[N+]([O-])c1ccc(N=Nc2ccc(O)cc2O)cc1 27.8%

Reference: PubChem BioAssay AID1117319 (Southern Research Institute, 2015)
